# Laboratory results published in PubChem BioAssay (NCATS).
# Records with an inconclusive call do not appear. Values without a mark were called inactive. The call rests on the fitted dose curve; in most records, active means well fitted inhibition curve with a large enough effect; inconclusive means small, poorly fitted or top-dose-only effect; inactive means flat fitted curve, though single readings scatter.
# Assay: qHTS profiling for inhibitors of Plasmodium falciparum proliferation (AID 504749);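 further: 0% = DMSO vehicle and full inhibition = artemisinin control; nearly all actives have a fitted effect of over 60% in size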
# Settings: P. falciparum in erythrocytes, SYBR Green DNA, 72 h; at 28.7 µM (top of the series); parasite line A
# Summary of the method: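 SYBR Green fluorescence (ex 485 nm, em 535 nm) reports parasite DNA after 72 h compound exposure of infected red cells at 0.3% parasitemia, 2.5% hematocrit; signal normalized to 0.29 uM artemisinin and vehicle wells.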
row,Structure (SMILES),"activity, negative = inhibition [%]"
1,CCCCCCCCCC(=O)NO,-20
2,[O]=[Bi][O]C(=O)[O][Bi]=[O],3.84
3,OCCOCCOCCO,16.8
4,CC(=O)[O][Al][O]C(C)=O,4.56
5,CC(C)(C)CC(C)(C)c1ccc(OCCO)cc1,-21
6,CNC(=O)OCc1cccc(COC(=O)NC)n1,3.63
7,CCCCCCCCCCCCCCCCCC(=O)OCC(C)O (stereo not drawn),4.03
8,CC(C)O,2.73
9,O=C(O[C@H]1CN2CCC1CC2)N1CCc2ccccc2[C@@H]1c1ccccc1,-23.3
10,O=c1[nH]c(=O)n([C@H]2C[C@H](O)[C@@H](CO)O2)cc1/C=C/Br,6.74
11,OC[C@H]1O[C@@](CO)(O[C@H]2O[C@H](CO)[C@@H](O)[C@H](O)[C@H]2O)[C@@H](O)[C@@H]1O,11.2
12,CC1(C)S[C@@H]2[C@H](NC(=O)C3(N)CCCCC3)C(=O)N2[C@H]1C(=O)O,1.02
13,S=C=Nc1ccc(N=C=S)cc1,10.9
14,C=Cc1ccc(S(=O)(=O)O)cc1,12.2
15,OCl,10.5
16,COC(=O)c1ccccc1O,-0.0049
17,COc1ccc(/C=C/C(=O)OCCC(C)C)cc1,6.28
18,O=C(O)c1cc(N=Nc2ccc(O)c(C(=O)O)c2)ccc1O,9.5
